Assay outcomes as filed in PubChem BioAssay.
Hits are enriched below; roughly 6.8% of the tested compounds scored in any of these assays.
Pf Dd2 growth = inhibitors of Plasmodium falciparum Dd2 growth; actives 2.3% (n = 94,000); P. falciparum Dd2 growth, SYBR Green, 72 h; hits give low values; AID 1159554; activity change, % at 10 µM; in the data active = activity change below about -80%; inconclusive = no clear call, values can overlap the other calls
T cruzi growth-1 = T. cruzi proliferation inhibition; T. cruzi beta-gal in NIH3T3, GalScreen luminescence, 90 h; inhibition, % at 8.34 µM; actives 5.9% (n = 77,000); AID 624255;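 active = mean inhibition above about 93%, with at least 55% of replicates each passing it, limit read from the data, passing the limit was not always enough; inconclusive = only one of those two conditions holds; inactive = neither condition holds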
C diff growth = C. difficile growth inhibition; Clostridium difficile clinical isolate growth, OD600, 24 h; hits give low values; growth activity, negative = inhibition, % at 16 µg/mL (by protocol); actives 0.25% (n = 86,000);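 active = mean growth activity at or below -80% and every replicate also at or below -80%; inconclusive = mean at or below -80% but some replicate above -80%; inactive = mean growth activity above -80%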;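 note: 0% = DMSO wells and -100% = levofloxacin 16 µg/mL wells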
T cruzi growth-2 = blocks T. cruzi growth in NIH3T3 host cells. shares compounds with T cruzi growth-1. actives 72% (n = 5,600). inhibition, % at 8.35 µM. T. cruzi beta-gal in NIH3T3, GalScreen luminescence, 90 h;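 active = mean replicate inhibition above about 95% and at least 55% of replicates individually reaching it, limit read from the data; inconclusive = only one of the two criteria is met; inactive = neither criterion is met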
T cruzi growth-3 = Trypanosoma cruzi proliferation inhibition | actives 21% (n = 5,600) | shares compounds with T cruzi growth-1 | inhibition, % at 2.09 µM | T. cruzi beta-gal in NIH3T3, GalScreen luminescence, 90 h | AID 651740;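 active = mean inhibition above about 95%, with at least 55% of replicates also reaching it, limit read from the data; inconclusive = meets just one of the two conditions; inactive = meets neither condition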;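 note: plate controls were neutral control median for no effect and positive control median for full effect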
NIH3T3 tox = kills mouse NIH/3T3 fibroblasts | actives 14% (n = 5,600) | cytotoxicity (signal decrease), % at 8.35 µM | NIH/3T3 viability, CellTiter-Glo ATP luminescence, 90 h | shares compounds with T cruzi growth-1;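 active = mean signal decrease across replicates above about 35% based on untreated-well scatter, with enough replicates individually passing, limit read from the data; inconclusive = no rule stated though some were filed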;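 note: 0% = median of neutral control wells and 100% = median of positive control wells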
NIH3T3 tox 2 = cytotoxicity in mouse NIH/3T3 fibroblasts | actives 56% (n = 5,600) | inhibition, % at 24.9 µM | shares compounds with T cruzi growth-1 | NIH/3T3 viability, CellTiter-Glo ATP luminescence, 90 h;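 active = mean loss of cell viability signal at or above a set limit, and enough replicates individually reaching it; inconclusive = meets only the mean limit or only the replicate share; inactive = meets neither condition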;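 note: 0% = median of neutral control wells and 100% = median of positive control wells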
* hit, by the source's call; ! = a repeat was not active.

For O=C(Nc1ccc(C(F)(F)F)cc1)Nc1ccc2c(c1)[C@@H]1C[C@H](CC(=O)N3CCc4ccccc4C3)O[C@H](CO)[C@@H]1O2 the results were Pf Dd2 growth -55.9, T cruzi growth-1 118.6*, C diff growth -0.2, T cruzi growth-2 91.6, T cruzi growth-3 122.4*, NIH3T3 tox 8.1 and NIH3T3 tox 2 -9.5.
CCCC#Cc1ccc2c(c1)O[C@H](CN(C)CCC)[C@H](C)CN([C@@H](C)CO)S2(=O)=O was read as Pf Dd2 growth -79.1, T cruzi growth-1 74.6 and C diff growth 5.0.
`C[C@@H]1CCCCO[C@H](CN(C)C(=O)Nc2ccc(F)cc2)[C@@H](C)CN([C@H](C)CO)C(=O)c2cc(NC(=O)Nc3cccc4ccccc34)ccc2O1` gave Pf Dd2 growth -23.3, T cruzi growth-1 72.4 and C diff growth -0.9.
`CCCC(=O)N1CC2(C1)CN(Cc1cccnc1)[C@H](CO)c1[nH]c3cc(OC)ccc3c12` gave Pf Dd2 growth -20.9 and C diff growth 5.6.
For COc1cccc(C#Cc2ccc([C@@H]3[C@@H](CO)N(C(=O)C4CCOCC4)[C@H]3C#N)cc2)c1 the results were Pf Dd2 growth -38.5, T cruzi growth-1 76.3 and C diff growth -1.5.
For COc1ccc(NC(=O)N2CCCCN3[C@H](CO)[C@H](c4ccc(C#Cc5ccccn5)cc4)[C@@H]3C2)cc1 the results were Pf Dd2 growth inconclusive, T cruzi growth-1 44.4 and C diff growth -6.0.
Screening O=C(Nc1ccc(-c2ccccc2)cc1)[C@H]1[C@H](CO)[C@H]2Cn3c(cccc3=O)[C@H]2N1CC1CCCCC1 returned Pf Dd2 growth -18.4, T cruzi growth-1 inconclusive, C diff growth 16.9, T cruzi growth-2 85.3, T cruzi growth-3 110.2*, NIH3T3 tox 19.9 and NIH3T3 tox 2 106.9*.
Screening C[C@@H]1CN([C@H](C)CO)C(=O)c2cccc(NC(=O)c3nc4ccccc4s3)c2O[C@H]1CN(C)Cc1ccc(C(=O)Nc2ccccc2N)cc1 returned Pf Dd2 growth -91.6*, T cruzi growth-1 104.1*, T cruzi growth-2 107.6*, T cruzi growth-3 76.6, NIH3T3 tox -12.4 and NIH3T3 tox 2 33.3*.
`COc1ccc2c3c([nH]c2c1)[C@H](CO)N(C(=O)Nc1ccc(F)cc1)CC31CN(Cc2cc(-c3ccccc3)on2)C1` gave Pf Dd2 growth -58.0 and C diff growth -8.9.
For CCCNC(=O)C[C@@H]1CC[C@H]2[C@H](COc3ccc(NC(=O)C4CCCC4)cc3C(=O)N2C)O1 the results were Pf Dd2 growth -3.6, T cruzi growth-1 -6.5 and C diff growth -3.6.
For CC(C)C#Cc1ccc2c(c1)O[C@@H](CN(C)Cc1ccccc1)[C@H](C)CN([C@H](C)CO)S2(=O)=O the results were Pf Dd2 growth -66.5, T cruzi growth-1 92.7 and C diff growth 10.5.
Screening COCC(=O)N1[C@H](CO)[C@H](c2ccc(-c3cccc(OC)c3)cc2)C12CN(C(C)=O)C2 returned Pf Dd2 growth -25.1 and C diff growth -1.1.
Screening CC(C)NC(=O)N(C)C[C@@H]1Oc2ccc(NS(=O)(=O)c3ccc(F)cc3)cc2CC(=O)N([C@@H](C)CO)C[C@@H]1C returned Pf Dd2 growth 16.3, T cruzi growth-1 101.4 and C diff growth 0.1.
C[C@@H]1CN([C@H](C)CO)C(=O)c2c(c3ccccc3n2C)-c2ccccc2CO[C@H]1CN(C)C(=O)c1ccccc1 was read as Pf Dd2 growth -27.1 and T cruzi growth-1 26.5.
Screening O=C(Nc1nccs1)[C@H]1[C@H](CO)[C@H]2Cn3c(ccc(-c4ccccc4)c3=O)[C@H]2N1CC1CCCC1 returned Pf Dd2 growth -21.7, T cruzi growth-1 98.0*, C diff growth 14.9, T cruzi growth-2 105.8*, T cruzi growth-3 56.7, NIH3T3 tox 27.2 and NIH3T3 tox 2 64.2*.
`C[C@@H]1CN([C@@H](C)CO)C(=O)CCCn2cc(nn2)CO[C@H]1CN(C)Cc1ccc(C(F)(F)F)cc1` gave Pf Dd2 growth -1.3 and T cruzi growth-1 -14.6.
Screening COc1ccc(S(=O)(=O)N(C)C[C@@H]2OCc3cn(nn3)CCCC(=O)N([C@@H](C)CO)C[C@@H]2C)cc1 returned Pf Dd2 growth -0.8, T cruzi growth-1 -15.8 and C diff growth 1.0.
`CCc1cnc(N2[C@@H](C#N)[C@@H](c3ccc(C#Cc4ccccc4F)cc3)[C@@H]2CO)s1` gave Pf Dd2 growth -23.6, T cruzi growth-1 99.7*, C diff growth 3.7, T cruzi growth-2 89.9, T cruzi growth-3 109.3*, NIH3T3 tox -17.5 and NIH3T3 tox 2 62.3*.
`C[C@H]1CCCCO[C@H](CN(C)S(=O)(=O)c2cccs2)[C@@H](C)CN([C@@H](C)CO)C(=O)c2cc(NC(=O)C3CCCCC3)ccc2O1` gave Pf Dd2 growth -78.1, T cruzi growth-1 42.6 and C diff growth 2.1.
Screening CO[C@@H]1CN(C)C(=O)c2cc(NC(=O)c3cccc(Oc4ccccc4)c3)ccc2OC[C@H](C)NC[C@H]1C returned T cruzi growth-1 -29.5.
COc1ccc(S(=O)(=O)Nc2ccc3c(c2)C(=O)N([C@H](C)CO)C[C@@H](C)[C@H](CN(C)S(=O)(=O)c2ccc(Cl)cc2)OCCCC[C@H](C)O3)cc1 was read as Pf Dd2 growth -77.0, T cruzi growth-1 94.9 and C diff growth -3.9.
CC(=O)Nc1ccc2c(c1)C(=O)N(C)[C@H]1CC[C@H](CC(=O)Nc3ccccc3Cl)O[C@@H]1CO2 was read as Pf Dd2 growth -8.8, T cruzi growth-1 1.0 and C diff growth -1.6.
CCCC#Cc1ccc2c(c1)O[C@@H](CN(C)CCC)[C@H](C)CN([C@@H](C)CO)S2(=O)=O was read as Pf Dd2 growth -56.6, T cruzi growth-1 99.2*, T cruzi growth-2 101.3*, T cruzi growth-3 62.5, NIH3T3 tox 39.3* and NIH3T3 tox 2 103.7*.
`C[C@@H]1CCCCO[C@H](CN(C)Cc2ccccc2)[C@H](C)CN([C@H](C)CO)C(=O)c2cc(NS(=O)(=O)c3cn(C)cn3)ccc2O1` gave Pf Dd2 growth -3.9 and T cruzi growth-1 -19.2.
COc1ccc(NC(=O)N2CC(=O)N3[C@H](C2)[C@H](c2ccc(C4=CCCC4)cc2)[C@@H]3CO)cc1 was read as Pf Dd2 growth -24.5 and C diff growth -5.0.
For C[C@@H]1CCCCO[C@H](CN(C)Cc2ccc(C(F)(F)F)cc2)[C@H](C)CN([C@H](C)CO)C(=O)c2cc(NC(=O)C3CCCCC3)ccc2O1 the results were Pf Dd2 growth -37.2, T cruzi growth-1 inconclusive, C diff growth -1.5, T cruzi growth-2 96.5*, T cruzi growth-3 110.1*, NIH3T3 tox -2.6 and NIH3T3 tox 2 14.5.
